An excerpt weighted towards active compounds, which were near 3.7% of everything screened.
Tb PYK inh: blocks Trypanosoma brucei pyruvate kinase | TbPYK enzyme, Kinase-Glo Plus ATP luminescence, 45 min | Potency, µM (titrated, usually from 76.8 µM), for inactives: top-dose activity, negative = inhibition, hits mostly inhibitors | hit rate 0.12% among 410,000 | AID 624173; note: nearly all actives have a fitted effect of over 50% in size
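Screened from lowest to highest concentration, compounds were pinned into TbPYK/substrate mixtures, and ADP (130 uM final) was added. Plates sat at room temperature for 45 min prior to Kinase-Glo Plus detection by luminescence.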
FMDV inh: antivirals against foot and mouth disease virus; FMDV antiviral cell-based qHTS; Potency, µM (top dose mostly 57.9 µM), for inactives: at the highest dose activity change, negative = inhibition, hits mostly inhibitors; hit rate 1.2% among 410,000; calls by dose curve; tested in HEK293T cells; note: read-out not given here; nearly all actives have a fitted effect of over 45% in size
Sm TGR inh: blocks Schistosoma mansoni thioredoxin glutathione reductase | Q962Y6 | purified TGR, DTNB reduction, TNB absorbance 405 nm | AID 485364 | hit rate 3% among 360,000 | Potency, µM (series often up to 114 µM), inactives show at the highest dose activity change, negative = inhibition, usual class: inhibitors; note: nearly all actives have a fitted effect of over 60% in size
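TGR 20 nM + NADPH 100 uM (dispensed conc.), cpd preinc 15 min RT; start with NADPH (500 uM addition) then DTNB (15 mM addition). Kinetic TNB absorbance, 405 nm filter. Four-parameter Hill fit across titration.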
RE007 growth inh: less growth of the S. pombe RE007 Vpr strain; S. pombe RE007 Vpr strain, BacTiter-Glo ATP luminescence, 24 h; Potency, µM (series often up to 92.2 µM), for the others: at the top dose activity change, negative = less growth, actives largely listed as inhibitors; hit rate 0.21% among 360,000; active = well fitted falling curve with a large enough effect; inconclusive = small, poorly fitted or top-dose-only effect; inactive = no such curve, though single readings can be large or run the other way; note: nearly all actives have a fitted effect of over 50% in size
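Fission yeast strain RE007, carrying one chromosomally integrated HIV-1 vpr copy, was seeded at OD 0.01 in PMG+AL medium with 23 nL pinned compound. After 24 h at 30 °C and 99% humidity, viability was read by BacTiter-Glo luminescence.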
Starred values were filed as active, the others as inactive; ? = inconclusive; nt = no result given; [ ] = another dose, or the depositor's remark. Unless noted, calls come from the whole dose curve; as a rule, active = well fitted curve in the direction sought with a large enough effect; inconclusive = small, poorly fitted or top-dose-only effect, or another doubt; inactive = no such curve, though single readings can be large; an effect the other way counts as inactive or inconclusive. % is set by controls: 0 for no effect and ±100 for the full control effect; potency is the fitted concentration of half-maximal effect.

SMILES	Tb PYK inh	FMDV inh	Sm TGR inh	RE007 growth inh
COc1ccc2ccccc2c1/C=N/N1C(=O)CSC1=S	-8%	-9%	-3%	-7%
CCS(=O)(=O)c1ncc(Cl)c(C(=O)N2CCN(c3cccc(Cl)c3)CC2)n1	-11%	14µM*	7.1µM*	nt
Cc1cc(C)cc(N2C(=O)NC(=O)/C(=C\C=C\c3ccco3)C2=O)c1	-22%	14µM*	?	36%
COc1cc(C(=O)N/N=C/c2ccc(OC(=O)c3cccc(C)c3)cc2)ccc1O	-4%	35µM*	-5%	1%
CC1(C)CC(=O)C2=C(C1)OC(N)=C(C#N)C21CCN(Cc2ccccc2)CC1	-5%	-13%	14µM*	0%
CS(=O)(=O)c1ccc(C(=O)OCC(=O)NC(=O)C2CCCCC2)cc1[N+](=O)[O-]	-9%	22µM*	7.1µM*	-9%
O=C1/C(=C/c2ccccn2)COc2ccccc21	-10%	?	?	-20%
O=C(NCCc1ccc(Cl)cc1)c1nnc(Cc2ccc(F)cc2)o1	-3%	-3%	3%	nt
C=CC[C@@H](CC(=O)N[C@H](CO)Cc1ccccc1)C(=O)N[C@@H](C)COC(=O)[C@@H](CC=C)Cc1ccc(F)cc1	1%	?	nt	-4%
Cc1ccc(CNC(=O)C2CCN(S(=O)(=O)c3ccc4c(c3)CC(C)N4C(=O)C3CCC3)CC2)o1 (configuration not stated)	-22%	?	40µM*	-12%
O=C(CSc1nc(-c2cccs2)cc(C(F)(F)F)n1)Nc1ccccc1Cl	7%	-26%	3%	nt
CCOC(=O)c1ccc(NC(=O)c2c(C)nn(-c3ccc(F)cc3)c2-n2cccc2)cc1	-4%	-9%	2%	nt
O=C(c1ccc([N+](=O)[O-])c(CS(=O)(=O)c2ccc(Cl)cc2)c1)N1CCCC1	-2%	-17%	0%	5%
CCOC(=O)[C@]12Cc3c(cc(OC)c(OC)c3OC)[C@H]1N(C1CCCCC1)C(=O)c1cc(OC)ccc12	3%	13µM*	nt	-26%
O=C(CC1C(=O)NCCN1Cc1cccc(F)c1)NC1CCC1 (configuration not stated)	-1%	-6%	?	-15%
O=C(/C=C/c1ccco1)N/C(=C\c1ccco1)C(=O)NCCc1nc2ccccc2[nH]1	-11%	4%	16µM*	-5%
C=CCn1c(O)c(C(CC)=NCCc2ccccc2)c(=O)[nH]c1=O	nt	-21%	89µM*	19%[3.69 µM]
CCCCN1C=CC(=C2C(=O)c3ccccc3C2=O)C=C1	?	10µM*	0%	?
COc1ccc(CCNC(=O)CCc2c(C)c3ccc(O)c(C)c3oc2=O)cc1	1%	-3%	2%	nt
CC(Oc1ccccc1)C(=O)Nc1nc2ccc(S(N)(=O)=O)cc2s1 (configuration not stated)	-6%	11%	-10%	nt
CCCN1C(=O)/C(=C/c2ccc(C)o2)SC1=Nc1ccc(OC)cc1	-12%	-20%	40µM*	-3%
CC(=O)Nc1ccc(NCc2cccs2)cc1	-1%	17%	17%	7%
Cc1cc(O)c2c(C)c(CC(=O)N3CCCCC3)c(=O)oc2c1	1%	0%	8%	nt
N#Cc1c(N)n(-c2ccc(N)cc2)c2nc3ccccc3nc12	-2%	8%	4%	-11%
O=C(NC(=S)NCCc1ccccc1)c1ccccc1F	-4%	30%	40µM*	-7%
SMILES	Tb PYK inh	FMDV inh	Sm TGR inh	RE007 growth inh
O=C(NCC1Cc2cccc(-c3cnccn3)c2O1)c1ccc2c(c1)OCCO2 (configuration not stated)	nt	47%	nt	nt
Cc1cn2c(=O)cc(COc3cccc(NC(=O)c4ccccc4Cl)c3)nc2s1	3%	-24%	-8%	nt
CC(C)(C)c1ccc(C(=O)CC(Sc2ccc(Cl)cc2)C(=O)O)cc1 (configuration not stated)	?	?	11µM*	-29%
O=C(Nc1ccccc1)c1ccc(Br)c(S(=O)(=O)N2CCCCC2)c1	-15%[15.4 µM]	14µM*	1%	nt
COc1ccc(-n2cc(-c3ccccc3)c3c(N4CC(C)OC(C)C4)ncnc32)cc1 (configuration not stated)	6%	22µM*	-8%	-14%
COC(=O)c1ccc(CN2CCOc3ccc(CN4CCC(O)(c5cccnc5)CC4)cc3C2)cc1	nt	18µM*	nt	nt
CCOc1ccc(-c2nnc(SCC(=O)Nc3cccc(Cl)c3C)o2)cc1	-2%	-23%	0%	nt
CCOC(=O)c1c(C)[nH]c(C)c1S(=O)(=O)N(C)CC(=O)Nc1ccc(OC)cc1	-3%	-5%	41%	nt
O=C(O)CCCN1C(=O)/C(=C\c2ccco2)SC1=S	?	?	?	-8%
O=C(CSc1nnc(-c2ccccc2)n1Cc1ccco1)Nc1ccc2c(c1)OCCO2	1%	11%	35µM*	15%
CC(NC(=O)C1CC1)c1nnc2n1CCN(Cc1cccc(F)c1F)CC2 (configuration not stated)	nt	-1%	nt	nt
Cc1ccc(NC(=O)Cn2nc(N3CCN(c4ccccc4)CC3)ccc2=O)cc1F	16%	-28%	0%	nt
CCC(=O)Nc1ccc(N2CCN(C(=O)c3cccs3)CC2)cc1	-3%	-4%	nt	5%
Nc1nnc(-c2ccco2)s1	1%	nt	27%	0%
CCOc1ccc2[nH]c(=O)c(CN(Cc3nnnn3Cc3ccco3)C3CCCCC3)cc2c1	-7%	-23%	5.6µM*	3%
CC(C)c1c(C(=O)NCC2(N3CCCCC3)CCCC2)cnn1-c1nccc(-c2ccco2)n1	nt	1%	nt	nt
COC/C=C/C1=CC2=CC(=O)C(C)(OC(=O)c3cnc4ccccc4n3)C(=O)C2=CN1Cc1ccc(OC)cc1 (configuration not stated)	2%	-21%	16µM*	1%
CC(C)Cn1c(-c2ccco2)csc1=Nc1cccnc1	-7%	-17%	56µM*	0%
O=C(NC1(C(F)(F)F)NC(=O)N(CCc2ccccc2)C1=O)c1ccccc1Cl (configuration not stated)	0%	-8%	-3%	nt
COc1ccc(CNC(=O)c2nc(SC(C)C)ncc2Cl)cc1	-9%	-9%	-4%	nt
COc1ccc(C(c2nnnn2C2CCCC2)N2CCc3ccccc3C2)cc1OC (configuration not stated)	-5%	-5%	?	-16%
O=C(On1c(-c2ccccc2)nc2ccccc2c1=O)c1ccco1	-1%	nt	6.3µM*	?
O=C(O)c1cccc(NC(=S)NC(=O)c2cccc(OCc3ccccc3)c2)c1	1%	25%	25µM*	11%

Assay outcomes: PubChem, National Center for Advancing Translational Sciences (NCATS)
